In the library only some 3.4% were active in any assay of this set; here they are far more common.
Env fusion inh: inhibitors of HIV Env-mediated cell fusion; HeLa-JRFL Env/CEM21 cell fusion, luciferase; inhibition, % at 12.3 µM; 1.1% of 360,000 active;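 active = mean replicate inhibition score of at least 50 and every replicate individually at or above 50; inconclusive = only one of the two criteria met; inactive = mean below 50 and not all replicates reaching 50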;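 note: 0% = plate neutral controls and 100% = maraviroc near 300 nM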
MITF TRPM1 HTS: increases MITF-driven TRPM1 promoter luciferase signal | SK-MEL-5 TRPM1-promoter luciferase, 24 h; % of positive control, neutral wells = 0 | activation, % at 12.5 µM | 0.75% of 300,000 active;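 active = mean activation of at least 80% with every replicate also reaching 80%; inconclusive = mean reaches 80% but some replicate falls short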;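 note: 0% = neutral control wells and 100% = parthenolide positive control wells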
Wnt act: activates Wnt/beta-catenin signaling in a reporter cell assay | activator, plate reader | activation, % at 9.35 µM | 1.2% of 300,000 active; in the data active = activation above about 30%, passing the limit was not always enough; inconclusive = no clear call, values can overlap the other calls;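 note: 0% = neutral control wells and 100% = positive control wells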
esBAF inh: inhibitors of esBAF chromatin remodeling in mouse ES cells; Bmi1-luciferase knock-in reporter, 24 h; 100% = twice the neutral-well signal; reporter increase, % at 12.5 µM; 2% of 350,000 active; AID 602393; in the data active = activation above about 40%; inconclusive = no clear call, values can overlap the other calls;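 note: 0% = median of the plate's neutral control wells and 100% = double that signal; a rise in the Bmi1 reporter signal indicates esBAF inhibition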
miR-122 sensor: inhibitors of miR-122 in Huh7 cells. AID 602342. activation (reporter increase), % at 12.5 µM. Huh7 miR-122 Renilla luciferase sensor, 48 h; neutral wells = 0, positive control = 100. 0.3% of 340,000 active;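 active = mean replicate activation score at least 90 and every replicate individually at or above 90; inconclusive = only one of the two criteria met; inactive = neither criterion met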;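 note: higher luciferase means less miR-122 activity so hits act as miR-122 inhibitors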
* hit, by the source's call; ? = inconclusive; / = no result shown; [ ] = remark or other dose.

SMILES | Env fusion inh | MITF TRPM1 HTS | Wnt act | esBAF inh | miR-122 sensor
O=C(NC(=S)Nc1ccc(N2CCOCC2)c(Cl)c1)c1cncc(Br)c1 | -47 | 16 | / | / | /
C/C(=N\OC(=O)NC(C)C)c1sc(-c2ccccc2)nc1C | / | 105* | -2 | 63* | 5
CNC[C@H]1Oc2c(NS(=O)(=O)c3ccc(C)cc3)cccc2C(=O)N([C@H](C)CO)C[C@H]1C | / | / | / | 0 | -6[16.7 µM]
CCN(CC)C(=S)SCC(=O)c1ccccc1 | -148 | / | / | 55* | 11
COc1ccccc1C(=O)Nc1ccc(C(=O)O)cc1 | -19 | / | / | -8 | 4
Cc1cccc(-c2noc(CN(C(=O)c3c(-c4ccccc4Cl)noc3C)C(C)C)n2)c1 | 25 | -5 | -2 | -14 | 5
N/C(=N\OC(=O)c1ccco1)c1cccc(Br)c1 | -159 | 56 | 50* | 8 | 41
Cc1nc(SCC(=O)Nc2ccc(S(=O)(=O)N3CCOCC3)cc2)c2c(C)c(C)sc2n1 | 64* | -28 | -1 | 5 | /
C[C@@H]1CN([C@H](C)CO)C(=O)c2cc(NC(=O)Nc3cccc4ccccc34)ccc2O[C@@H](C)CCCCO[C@H]1CN(C)S(=O)(=O)c1ccccc1 | -8[16.7 µM] | / | / | -1 | 11[16.7 µM]
C/C(=N\NC(=O)c1ccccn1)C12CC3CC(CC(C3)C1)C2 | -22 | 52 | 2 | 49* | 1
CNS(=O)(=O)c1cccc(C(=O)Nc2cccc(Cl)c2)c1 | -60 | / | / | 48* | 17
Cc1ccc(-c2csc(Nc3ccccn3)n2)cc1 | -174 | -10 | 2 | -59 | -6
CCOc1ccc(NS(=O)(=O)c2ccc(OCC)c3ncccc23)cc1 | 30 | -10 | / | -17 | 139*
CS(=O)(=O)N(CC(=O)O)c1ccc(C23CC4CC(CC(C4)C2)C3)cc1 | 7 | / | -1 | 4 | 2
COc1ccc(NC(=O)c2nc(C)c(C3(C)CC(c4ccccc4)=NO3)s2)cc1 (centres undefined) | -303 | -28 | -6 | -20 | 10
C[C@H](CO)N1C[C@H](C)[C@@H](CN(C)S(=O)(=O)c2cn(C)cn2)Oc2ccc(NC(=O)NC3CCCCC3)cc2CC1=O | -13[16.7 µM] | / | / | -4 | 2[16.7 µM]
COc1ccc(NC(=O)CN2CCC(C(N)=O)(N3CCCCC3)CC2)cc1 | 77* | 2 | / | 5 | /
C[C@H](CO)N1C[C@H](C)[C@H](CN(C)Cc2ccncc2)OCCCC[C@H](C)Oc2ccc(NC(=O)Nc3ccc4c(c3)OCO4)cc2C1=O | 37[16.7 µM] | / | / | 73* | 7[16.7 µM]
CCCNC(=O)C[C@@H]1CC[C@@H]2[C@@H](COc3ccc(NC(=O)c4cccc(C(F)(F)F)c4)cc3C(=O)N2C)O1 | -6[16.7 µM] | / | / | 1 | -1[16.7 µM]
OCCOCCn1c(CCNc2nc(-c3ccc(Cl)cc3)cs2)nc2cc(Cl)c(Cl)cc21 | 81* | 22 | -6 | 13 | 6
Cc1ccc(Nc2nc(-c3ccncc3)cs2)cc1 | -47 | 88* | 43* | / | /
CC1CCN(C(=O)CSc2nc3ccccc3s2)CC1 | -103 | 38 | 42* | 33 | 5
CC(C)C[C@@H](C(=O)O)N(Cc1cccc(CN([C@@H](CC(C)C)C(=O)O)S(C)(=O)=O)c1)S(C)(=O)=O | 61* | 10 | -2 | / | -4
CC(C)C(=O)Nc1ccc2c(c1)C(=O)N(C)[C@@H]1CC[C@@H](CC(=O)NC3CCCC3)O[C@@H]1CO2 | / | / | / | 8 | -22[16.7 µM]
COc1ccccc1C(=O)CSc1nccn1C | -8 | 34 | 5 | -1 | -12
SMILES | Env fusion inh | MITF TRPM1 HTS | Wnt act | esBAF inh | miR-122 sensor
CCOC(=O)N1CCN(S(=O)(=O)c2ccc(C(=O)Nc3sc4c(c3C(N)=O)CC(C)(C)NC4(C)C)cc2)CC1 | -8 | -4 | -3 | / | /
S=C(NCCN1CCOCC1)N/N=C/c1cccs1 | -8 | -7 | 1 | 4 | /
Cc1ccc(NC2=CC(=O)C(=O)c3ccccc32)cc1 | 60 | -94 | 73* | 40 | -17
Cc1nc2cc3ccccc3cc2n1C | / | 18 | / | / | /
CCCCCCCCN1C(=O)[C@@H](CC(=O)NCc2cccc3ccccc23)C[C@@]2(C(=O)OC)C1=C[C@H](C(C)(C)C)O[C@@H]2C | 63* | / | -24 | / | /
Cc1ccc(-n2ncc3c(NCc4ccccn4)ncnc32)c(C)c1 | / | 18 | / | 19 | -12
Clc1ccc2nc(-c3cccc(Br)c3)c(Cc3ccccc3)n2c1 | -118 | / | 34* | ? | 1
Cc1cc2ncn(C(=O)N3CCCCC3)c2cc1C | / | 31 | 0 | 24 | -5
C[C@@H]1CN([C@@H](C)CO)C(=O)c2cc(NC(=O)Nc3ccccc3)ccc2O[C@@H](C)CCCCO[C@H]1CN(C)C(=O)CCC(F)(F)F | 22[16.7 µM] | / | / | 3 | -2[16.7 µM]
CCCNC(=O)N1[C@H](CO)[C@H](c2ccccc2)[C@@H]1CNC(=O)c1ccc(F)cc1 | / | / | / | 3 | 14[16.7 µM]
Cc1cc(CNC(=O)c2cccc(OC3CCN(S(=O)(=O)N(C)C)CC3)c2)on1 | -31 | 36 | 2 | 71* | -1
CCCC(=O)Nc1nc2ccc3nc(C)sc3c2s1 | / | 36 | / | 41* | /
O=C(Nc1ccc(F)cc1)Nc1cc(OCC(F)(F)F)cc(OCC(F)(F)F)c1 | 70* | -81 | / | / | /
O=C(CCc1nnc(-c2ccc(-c3ccccc3)cc2)o1)N1CCCCC1 | 22 | 20 | -1 | / | /
COc1cc(/C=N/NC(=O)c2cccc([N+](=O)[O-])c2)ccc1OCc1ccccc1 | / | ? | 11 | 43* | -2
COCC(=O)N1[C@H](CO)[C@@H](c2ccccc2)[C@H]1CNC(=O)c1ccccn1 | / | / | / | 0 | -50[16.7 µM]
Cc1cc(/C=C2\NC(=S)N(C)C2=O)ccc1N1CCCC1 | -17 | 50 | 53* | 65* | -21
C[C@H]1CN([C@@H](C)CO)S(=O)(=O)c2ccc(C3=CCCC3)cc2O[C@@H]1CN(C)S(=O)(=O)c1cn(C)cn1 | 4[16.7 µM] | / | / | 4 | 45[16.7 µM]
COc1cccc(C=NN2CCCCCC2)c1OC | -88 | 54 | -3 | 45* | -8
CCOc1ccc(NC(=S)Nc2cccc3ccccc23)cc1 | -22 | 14 | 31* | 33 | 10
CCCCCc1ccc(-c2cn(Cc3ccc(C(=O)c4ccccc4)cc3)nn2)cc1 | -79 | -8 | 3 | 53* | 31
O=C(Nc1nc(-c2ccc(Cl)s2)cs1)c1ccccc1 | -11 | 27 | 16 | 50* | -2
CCc1noc(C)c1C(=O)NCCc1ccccc1 | -27 | 46 | 34* | / | -4
CN(C)c1ccc(NC(=O)Nc2ccc3snnc3c2)cc1 | / | 65 | / | 69* | -1
CCCC(=O)N=C1SC2CS(=O)(=O)CC2N1c1ccc(-c2nc3ccc(C)cc3s2)cc1 (centres undefined) | -39 | 57 | 34* | / | 3
C[C@H](O)C#Cc1ccc2c(c1)O[C@H](CN(C)C(=O)c1ccccc1)[C@@H](C)CN([C@H](C)CO)S2(=O)=O | -13[16.7 µM] | / | / | 4 | -2[16.7 µM]
O=C(O)CCCC(=O)Nc1ccc(OCc2nc3ccccc3s2)cc1 | -34 | 0 | 51* | 31 | 5
Cc1ccc(CN2CC(N3CCCCC3)CS2(=O)=O)cc1 (centres undefined) | 1 | / | -3 | 0 | -1

Source: PubChem BioAssay (Broad Institute)
